Some test systems named below: NCI-H23 lung; NCI-H226 lung; NCI-H322M lung; HOP-62 NSCLC; NCI-H460 lung; HOP-92 NSCLC; NCI-H522 lung; A549/ATCC NSCLC; 786-0 renal; COLO 205 colon.
Common to all, as to assay: NCI-60 one-dose screen, 48 h (100 = growth as untreated, 0 = no growth, -100 = all killed)
Details in all cases: 10 µM unless noted

SMILES strings stand for the structures. About 83,000 compounds went through this panel and 20% of them were active in at least one assay; those are over-represented in the sample as a whole.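 How to read the values: 0–100, growth inhibition (40 = 60% inhibited); 0, no net growth; -100 to 0, cell death (-40 = 40% of starting cells died; -100 = all dead).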 Values without a mark were called inactive. Calls of active or inactive are those of the source. How the source made its calls: active means growth percent below 10; inactive means the rest.

In the case of `CCCCCCCCCCCCCCCCCCNCc1ccc(Cl)cc1`, the growth with NCI-H23 lung was -65.4% (active); with NCI-H226 lung it was 4.03% (active); in the test with NCI-H322M lung, 9.39% (active); in the test with HOP-62 NSCLC, -77.7% (active); in the test with NCI-H460 lung, -71.6% (active); in the test with HOP-92 NSCLC, -78% (active). Further, the growth with NCI-H522 lung was -82.5% (active); with A549/ATCC NSCLC, -80.7% (active); with 786-0 renal it was -75.1% (active); in the test on COLO 205 colon, -83.9% (active).

As to `COc1ccccc1C(OC(C)=O)OC(C)=O`, the growth in the test on NCI-H23 lung is 98.7%; with NCI-H226 lung it was 94%; with NCI-H322M lung, 97.5%; in the test with HOP-62 NSCLC, 104%; in the test on NCI-H460 lung, 107%; with HOP-92 NSCLC it was 115%. Moreover, the growth is 78% in the test with NCI-H522 lung, 79.5% with A549/ATCC NSCLC, 97.7% in the test on 786-0 renal and 110% with COLO 205 colon.

With `CN(C)C(=O)Nc1nc2cc(Cl)c(Cl)cc2[nH]1`, the growth in the test on NCI-H23 lung was 11.4%; in the test on NCI-H226 lung, 30.4%; with NCI-H322M lung, 39.9%; in the test with HOP-62 NSCLC, -38.6% (active); in the test on NCI-H460 lung it was 2.78% (active); with HOP-92 NSCLC, 75.3%. Moreover, the growth is -58.1% (active) in the test with NCI-H522 lung, 3.32% (active) with A549/ATCC NSCLC, -66.2% (active) in the test with 786-0 renal and -12.9% (active) in the test on COLO 205 colon.

Take `COc1ccc(-c2nn(-c3ccc(NC(=O)Nc4ccc(Cl)c(C(F)(F)F)c4)cc3)cc2-c2ccncc2)cc1Cl`: the growth was 6.3% (active) with NCI-H23 lung; 1.73% (active) with NCI-H226 lung; 32.7% with NCI-H322M lung; -0.289% (active) with HOP-62 NSCLC; -28.2% (active) with NCI-H460 lung; -22% (active) in the test on HOP-92 NSCLC. Also, the growth is -2.66% (active) in the test with NCI-H522 lung, 10.3% in the test with A549/ATCC NSCLC, -33.7% (active) in the test on 786-0 renal and -74.5% (active) in the test with COLO 205 colon.

Turning to `CCCCCC/C=N/Nc1ccc([N+](=O)[O-])cn1`, the growth with NCI-H23 lung is 98.3%; in the test on NCI-H226 lung, 99.1%; in the test on NCI-H322M lung it was 98.7%; in the test with HOP-62 NSCLC it was 87.8%; with NCI-H460 lung it was 112%; in the test with HOP-92 NSCLC it was 104%. The growth in the test with NCI-H522 lung was 78.2%; with A549/ATCC NSCLC, 90.6%; in the test with 786-0 renal, 94.7%; with COLO 205 colon, 98%.

`COc1cc(NS(C)(=O)=O)ccc1Cc1c2ccccc2nc2ccccc12`: the growth in the test on NCI-H23 lung is 11.2%; in the test with NCI-H226 lung it was -17.5% (active); with NCI-H322M lung, 75.2%; in the test with HOP-62 NSCLC, -13.9% (active); in the test on NCI-H460 lung it was -1.15% (active); in the test with HOP-92 NSCLC it was 21.2%. The growth is 43.2% in the test on NCI-H522 lung, -11.8% (active) in the test with A549/ATCC NSCLC, -10.6% (active) in the test on 786-0 renal and 29.8% with COLO 205 colon.

In the case of `COC(=O)c1oc2c(C(C)=O)c(OCCN3CCCCC3)ccc2c1C`, the growth with NCI-H23 lung is 97.9%; with NCI-H226 lung it was 118%; in the test with NCI-H322M lung it was 84.9%; in the test with HOP-62 NSCLC, 125%; in the test with NCI-H460 lung, 131%; with HOP-92 NSCLC it was 60.4%. Moreover, the growth in the test with NCI-H522 lung was 79.6%; with A549/ATCC NSCLC, 123%; in the test with 786-0 renal, 52.9%; in the test on COLO 205 colon, 130%.

Turning to `Fc1ccc(Nc2ncnc3ccc(-c4cn[nH]c4)cc23)cc1Cl`, the growth in the test on NCI-H23 lung was 80.3%; in the test on NCI-H226 lung it was 57.1%; in the test with NCI-H322M lung, 15.9%; with HOP-62 NSCLC, 66.2%; in the test with NCI-H460 lung it was 55.5%; with HOP-92 NSCLC, 54.6%. Also, the growth is 10.3% with NCI-H522 lung, 49.5% in the test on A549/ATCC NSCLC, 61.5% in the test with 786-0 renal and 60.7% in the test with COLO 205 colon.

In the case of `Cc1cc(NC(=O)c2cccc(C(F)(F)F)c2)ccc1-n1ccc2c(NC(=O)c3ccccc3)nccc21`, the growth is 94.6% with NCI-H23 lung; 112% with NCI-H226 lung; 77.4% with NCI-H322M lung; 87.4% with HOP-62 NSCLC; 116% in the test with NCI-H460 lung; 123% in the test with HOP-92 NSCLC. The growth in the test on NCI-H522 lung is 85.6%; in the test on A549/ATCC NSCLC, 86.8%; with 786-0 renal, 102%; in the test with COLO 205 colon, 113%.

Regarding `CN1CCN(C(=O)/C=C/c2ccc([N+](=O)[O-])o2)CC1`, the growth is 98.1% with NCI-H23 lung; 110% with NCI-H226 lung; 111% in the test with NCI-H322M lung; 134% in the test with HOP-62 NSCLC; 91% in the test on NCI-H460 lung; 85.9% with HOP-92 NSCLC. Besides, the growth in the test on NCI-H522 lung was 4.39% (active); in the test with A549/ATCC NSCLC it was 53.8%; in the test on 786-0 renal it was 110%; with COLO 205 colon, 76.2%.

With `CN1CCN(Cn2nc(-c3cc(Cl)cc(Cl)c3Cl)n(/N=C/c3ccc(Cl)cc3)c2=S)CC1`, the growth in the test with NCI-H23 lung was 92.5%; with NCI-H226 lung, 104%; with NCI-H322M lung, 67.6%; with HOP-62 NSCLC, 95%; in the test with NCI-H460 lung, 106%; with HOP-92 NSCLC, 43.7%. Further, the growth in the test on NCI-H522 lung was 91.1%; in the test with A549/ATCC NSCLC, 94%; in the test with 786-0 renal, 89.1%; in the test on COLO 205 colon, 118%.

With `CC(C(=O)O)N1C(N)=NNC1c1ccccc1O` (stereo not given), the growth in the test on NCI-H23 lung is 86.3%; in the test with NCI-H226 lung, 84.6%; with NCI-H322M lung it was 82.3%; in the test with HOP-62 NSCLC it was 81.5%; in the test with NCI-H460 lung it was 84.7%; in the test with HOP-92 NSCLC, 77.7%. Further, the growth is 74.8% in the test on NCI-H522 lung, 83.3% in the test with A549/ATCC NSCLC, 104% with 786-0 renal and 103% with COLO 205 colon.

With `CC(=O)c1cc2c(N)c(C(=O)Nc3cccc(Cl)c3)sc2nc1C`, the growth with NCI-H23 lung was 91%; with NCI-H226 lung, 87.3%; in the test on NCI-H322M lung, 77.7%; in the test on HOP-62 NSCLC it was 90.4%; in the test with NCI-H460 lung, 45.7%; with HOP-92 NSCLC, 58.3%. In addition, the growth in the test on NCI-H522 lung is 72.9%; with A549/ATCC NSCLC, 39.3%; in the test on 786-0 renal, 89.1%; in the test on COLO 205 colon it was 40.7%.

For the molecule `O=C1/C(=C/c2cccc3cnccc23)Cc2cc(F)ccc21`, the growth in the test with NCI-H23 lung was 87.7%; with NCI-H226 lung, 73.8%; in the test on NCI-H322M lung it was 93.9%; in the test on HOP-62 NSCLC it was 65.1%; in the test on NCI-H460 lung it was 95.9%; in the test with HOP-92 NSCLC it was 75.3%. In addition, the growth in the test on NCI-H522 lung was 78.4%; in the test with A549/ATCC NSCLC, 98.7%; in the test on 786-0 renal it was 97.4%; with COLO 205 colon, 81.8%.
